Hits are enriched below; roughly 3.6% of the tested compounds scored in any of these assays.
TDP-43 yeast inh = TDP-43 toxicity inhibition in yeast; Potency, µM (top dose mostly 46.1 µM), inactives show top-dose growth rescue (activation), most hits filed as activators; TDP-43 expressing yeast growth rescue, BacTiter-Glo, 24 h; hit rate 1.8% among 410,000; note: % of control where 0% means no effect; nearly all actives have a fitted effect of over 50% in size
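Yeast cells expressing TDP-43 under galactose induction are exposed to compounds for 24 hr at 30 deg C. BacTiter-Glo luminescence measures growth, so protective compounds score as activators.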
Mm-Cpn inhibitor = inhibitors of Methanococcus maripaludis chaperonin TRiC (MmCpn); purified Mm-Cpn ATPase, ADP Transcreener TR-FRET; Potency, µM (doses to about 76.9 µM), for the others: at the highest dose activity, negative = inhibition, hits mostly inhibitors; AID 504842; hit rate 0.031% among 330,000; note: % is set by controls: 0 for no effect and ±100 for the full control effect; nearly all actives have a fitted effect of over 80% in size
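Compound-treated chaperonin, 25 nM final, turns over 10 uM ATP at 37°C for 30 min following a 10 min preincubation; ADP generated competes with ADP-d2 for Eu-cryptate antibody, lowering FRET.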
ClpP mod = qHTS Assay for Activators of ClpP; purified B. subtilis ClpP, FRET peptide cleavage, 20 min; Potency, µM (titrated, usually from 57.5 µM), for inactives: at the top dose activity change, negative = active; hit rate 1.9% among 340,000; ATP-dependent Clp protease proteolytic subunit (Bacillus subtilis (strain 168)), P80244; AID 651965, 2013; active = well fitted falling curve with a large enough effect; inconclusive = small, poorly fitted or top-dose-only effect; inactive = no such curve, though single readings can be large or run the other way; note: the source files actives as falling curves though it sought activators and does not explain the sign; nearly all actives have a fitted effect of over 65% in size
Target sequence (P80244 whole entry, looked up): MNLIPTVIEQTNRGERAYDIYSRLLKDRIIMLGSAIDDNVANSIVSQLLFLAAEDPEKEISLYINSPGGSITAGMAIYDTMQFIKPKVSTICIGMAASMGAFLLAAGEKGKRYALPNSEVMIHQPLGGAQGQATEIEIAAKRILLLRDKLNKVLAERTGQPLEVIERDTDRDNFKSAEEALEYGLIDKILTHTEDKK
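ClpP 10 microg/mL final, pH 8 Tris/KCl buffer with BSA, glycerol, Tween-20; compound pinned in; FRET-FV substrate; RT 20 min; Ex320/Em430; ΔFRET vs ADEP 5.8 microM, DMSO, no enzyme.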
FUS yeast rescue = FUS proteinopathy suppression in yeast; hit rate 0.24% among 390,000; S. cerevisiae FUS-expressing, growth rescue, OD600, 24 h; Potency, µM (titrated, usually from 76.6 µM), hits mostly activators; AID 1347120;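 note: plate controls were DMSO vehicle for no effect and reference control for full effect; nearly all actives have a fitted effect of over 55% in size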
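Yeast expressing FUS under galactose induction, OD 0.005 in 2% galactose medium; compounds in a dilution series, 24 h at 30C. Growth rescue by absorbance at 600 nm; CP55940 positive control, DMSO negative.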
Abeta yeast res = compounds reversing amyloid beta toxicity in yeast; yeast expressing A-beta42, growth rescue, OD600, 48 h; response scale: 0% DMSO, 100% iron-clioquinol control; Potency, µM (top dose mostly 46.1 µM), actives largely listed as activators; hit rate 0.063% among 410,000; AID 1347071; note: nearly all actives have a fitted effect of over 55% in size
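Growth rescue measured by 600 nm absorbance after 48 h yeast culture at 30 C with compound. Values normalized between DMSO and an equimolar ferric chloride plus clioquinol control.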
aSyn rescue = alpha-synuclein toxicity inhibition in yeast | Potency, µM (doses to about 46.1 µM), without a hit: at the top dose growth rescue (activation), hits mostly activators | hit rate 0.14% among 370,000 | Yeast expressing alpha-synuclein, growth rescue, BacTiter-Glo, 24 h; note: % of control where 0% means no effect; nearly all actives have a fitted effect of over 65% in size
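Screening used galactose-induced yeast with toxic alpha-synuclein levels, exposed to compound for 24 hr at 30 deg C. Cell growth, read with BacTiter-Glo luminescence, gave the measured signal.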
An asterisk follows results filed as active; i = inactive; ? = inconclusive; · = no result shown; [ ] = remark or other dose. Unless noted, calls come from the whole dose curve; as a rule, active = well fitted curve in the direction sought with a large enough effect; inconclusive = small, poorly fitted or top-dose-only effect, or another doubt; inactive = no such curve, though single readings can be large; an effect the other way counts as inactive or inconclusive. Potency is the fitted concentration of half-maximal effect.

SMILES	TDP-43 yeast inh	Mm-Cpn inhibitor	ClpP mod	FUS yeast rescue	Abeta yeast res	aSyn rescue
O=C(NCCS(=O)(=O)N1CCN(c2ccc(F)cc2)CC1)c1cc(=O)c2ccccc2o1	29%	·	0%	i	i	·
CC(=O)c1ccc(N2CCC(c3cc(-c4ccc(Cl)cc4)n[nH]3)CC2)c([N+](=O)[O-])c1	16µM*	-2%	1%	i	i	4%
CCOc1c(Br)cc(C2C=C(C(=O)O)Nc3ncnn32)cc1OC (stereo not drawn)	7%	·	-5%	i	i	·
Cc1csc2ncnc(N3CCN(C(=S)Nc4ccc(C(F)(F)F)cc4)CC3)c12	13µM*	-2%	0%	?	i	8%
O=C(Cc1c(O)c2ccccc2[nH]c1=O)NCc1ccccc1F	-6%	0%	28µM*	i	i	5%
O=C(/C=C/c1ccc2c(c1)OCO2)N1CCN(c2ccccc2F)CC1	35µM*	1%	-13%	·	i	5%
COc1ccc(CNC(=O)c2cc(-c3cccs3)on2)cc1	5.6µM*	2%	-6%	i	i	-4%
CCCC1CCC(c2ccc(/C(N)=N/O)cc2)CC1 (stereo not drawn)	3.5µM*	-1%	·	i	i	-8%
FC(F)(F)c1cc(CCN2C(=S)NC[C@@H]2Cc2ccccc2)cc(C(F)(F)F)c1	22µM*	·	0%	?	?	-22%
CCOc1ccc(-c2nnn(CC(=O)Nc3cc(OC)ccc3OC)n2)cc1OCC	-19%	1%	0%	i	i	1%
COc1cc(OC)c(N(C)C(=O)c2cc3c(s2)-c2ccccc2OC3)cc1Cl	-3%[9.22 µM]	·	130%	i	i	·
CC(=O)Nc1ccc(-c2csc(N3CCC(C(N)=O)CC3)n2)cc1	·	-3%	·	·	·	·
O=C(O)COc1ccc(-c2nc(-c3ccccc3)c(-c3ccccc3)[nH]2)cc1	5%	-9%	·	i	i	-1%
CCCCOCCCNC(=O)C[C@H]1C(=O)N(CCCOC)C2=CCCCC[C@]21C(=O)OC	·	·	·	i	·	·
O=C(c1ccc(F)cc1)C(CN1CCOCC1)c1ccccc1 (stereo not drawn)	18µM*	0%	-2%	·	i	5%
O=C(Nc1ccc(C(F)(F)F)cc1)OC1CC2CC1[C@H]1CCCCN1C2 (stereo partly drawn)	·	·	·	i	·	·
COc1ccc(-c2nc(CCNC(=O)Cc3ccc(F)cc3)cs2)cc1	6%	·	22µM*	i	i	·
COC(=O)c1ccc2c(=O)n(CCCCCC(=O)O)c(=O)[nH]c2c1	0%	-3%	28µM*	·	i	-5%
Cc1ccc(N/C=C(\C2OC(=O)c3ccccc32)[N+](=O)[O-])c(C)c1 (stereo not drawn)	-12%	1%	·	i	i	8%
O=C(CC1CCCCC1)N1CCN(c2ccccn2)CC1	-17%	-1%	32µM*	i	i	0%
CCCSc1ncc(Cl)c(C(=O)Nc2scc(-c3ccc(C)cc3)c2C(=O)OCC)n1	0%	·	2%	i	i	·
CC(Oc1ccc(F)cc1)C(=O)Nc1cc(-c2ccc(F)c(F)c2)no1 (stereo not drawn)	?	·	2%	i	?	·
Cc1cc2ncn(/N=C/c3ccc([N+](=O)[O-])s3)c2cc1C	13µM*	0%	-19%	·	i	10%
N#C/C(=N\Nc1cccc(C(F)(F)F)c1)C(=O)c1ccsc1	10µM*	-2%	-2%	i	i	-24%
C[N+]1(C)[C@H]2CC[C@H]1CC(OC(=O)C(O)c1ccccc1)C2 (stereo partly drawn)	·	·	·	i	·	·
Cc1c(NC(=O)C(C)OC(=O)c2c3c(nc4ccccc24)CCC3)c(=O)n(-c2ccccc2)n1C (stereo not drawn)	0%	-1%	1%	22µM*	i	-4%
Cc1cnc(-c2nnc(N(C)C(=O)C3CCCO3)s2)cn1 (stereo not drawn)	-10%	-2%	28µM*	i	i	-6%
Cc1cccc(NC(=O)C2CCCN2S(=O)(=O)c2cccc3cccnc23)c1C (stereo not drawn)	·	·	·	i	·	·
O=C(OCC#CCNc1nnc(-c2cccc3ccccc23)o1)c1cccs1	·	-3%	·	·	·	·

Source: PubChem BioAssay
